# Bioassay records deposited in PubChem BioAssay by National Center for Advancing Translational Sciences (NCATS).
# The list is not random: actives were taken first. Their share in the collection is about 21%.
# Pf growth 48h: Primary qHTS for delayed death inhibitors of the malarial parasite plastid, 48 hour incubation | P. falciparum luciferase growth in erythrocytes, 48 h | Potency, µM (top dose mostly 28.7 µM), inactives show at the top dose activity change, negative = inhibition, hits mostly inhibitors | actives 5.9% (n = 310,000) | AID 504832, 2011; also: potency is read from the fitted curve at half-maximal effect; % is scaled to controls: 0 for no effect and ±100 for the full control effect
#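 Read-out is firefly luciferase luminescence from an integrated reporter in P. falciparum, so falling signal marks reduced parasite growth. Infected erythrocytes were at 2% hematocrit and 0.1% parasitemia (final) in Albumax-supplemented RPMI 1640.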
# CHX counter: Cycloheximide Counterscreen for Small Molecule Inhibitors of Shiga Toxin | cell reporter, cycloheximide protein synthesis inhibition counterscreen | actives 12% (n = 300,000) | max response, % | AID 2314, 2010; in the data active = max response mostly above about 13%, no sharp cut-off; inactive = mostly below about 14%; also: read at 38.3 µM for the half of the compounds with a filed dose; 0% is about no effect
# Shiga toxin inh: A qHTS for Small Molecule Inhibitors of Shiga Toxin | Vero cells, Shiga toxin protein synthesis inhibition reporter | actives 9.2% (n = 290,000) | inhibition, % at 38.7 µM | AID 2315, 2010; in the data active = inhibition mostly above about 28%, no sharp cut-off; inactive = mostly below about 43%; also: 0% is about no effect
# Pf growth 96h: Primary qHTS for delayed death inhibitors of the malarial parasite plastid, 96 hour incubation; Potency, µM (top dose mostly 28.7 µM), for inactives: at the top dose activity change, negative = inhibition, usual class: inhibitors; P. falciparum luciferase reporter growth, 96 h; actives 6.9% (n = 320,000); also: potency is read from the fitted curve at half-maximal effect; % is scaled to controls: 0 for no effect and ±100 for the full control effect
#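 Parasite growth measured via integrated firefly luciferase reporter in P. falciparum. Infected erythrocytes at 2% hematocrit, 0.05% parasitemia final were treated 96 hours at 37 C under 5% CO2, and luminescence was read.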
# NS1 inh: qHTS Assay for Inhibitors of Influenza NS1 Protein Function | Potency, µM (highest dose often 46.1 µM), for the others: at the highest dose activity, positive = more growth | actives 0.4% (n = 270,000) | AID 2326, 2010; calls by dose curve; also: potency is read from the fitted curve at half-maximal effect; actives are rising curves; nearly all actives have a fitted effect of over 50% in size
#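 A cell-based growth assay was used: compounds that relieve NS1-induced slow growth of budding yeast raise OD600. Assay medium was yeast nitrogen base with ammonium sulphate and -URA supplement, pH 6.0, with 2% galactose.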
# * = called active by the depositor; i = inactive; ? = inconclusive; · = no result shown; [ ] = remark or other dose. Unless noted, calls follow the shape of the dose curve; as a rule, active = well fitted inhibition curve with a large enough effect; inconclusive = small, poorly fitted or top-dose-only effect, or another doubt; inactive = no such curve, though single readings can be large or run the other way.
SMILES,Pf growth 48h,CHX counter,Shiga toxin inh,Pf growth 96h,NS1 inh
CC(C(=O)NCC1CCCCC1)N1CCN(S(=O)(=O)c2ccccc2F)CC1 (centres undefined),?,-2,-2,?,·
COc1ccc(CC(=O)Nc2sccc2C#N)cc1S(=O)(=O)N1CCOCC1,-21%,·,·,-10%,·
CCN(CC)CCCN(Cc1cc2cc3c(cc2[nH]c1=O)OCO3)C(=S)NCc1ccco1,?,-4,10,-16%,3%
CN(CCc1ccccc1)C(=O)CCc1nnc(Cc2ccc3c(c2)OCO3)o1,?,13*,32,?,6%
CC(C)C[C@H](NC(=O)N1CCCCCC1)C(=O)O,-3%,-3,-3,26%,2%
CCN(CC)S(=O)(=O)c1ccc2oc(SCC(=O)Nc3cc(C)on3)nc2c1,?,·,·,2.1µM*,·
COc1ccc(-n2nc(C)c3c(=O)c4c([nH]c32)CCCC4)cc1,-19%,2,-1,?,-1%
Cc1ccc(Cn2c(-n3nc(C)cc3C)nc3c2c(=O)[nH]c(=O)n3C)cc1,?,-2,-8,15%,-8%
COc1ccc(C2CC(c3ccc(OC)cc3O)=NN2C(=O)c2ccccc2)cc1 (centres undefined),-14%[0.00184 µM],4,-6,?,2%
CC1=NN(c2cccc(C(=O)O)c2)C(=O)/C1=C\C=C\c1ccco1,17%,86*,126*,29%,8%
COc1cc(CNC(C)(C)CO)cc(Br)c1OCc1ccc(Cl)cc1Cl,12µM*,-5,-3,13µM*,-18%
CNC(=O)c1cccc(NC(=O)c2cc(-c3ccccc3)nc3c2cnn3C(C)C)c1,4.7µM*,·,·,?,·
CC(c1ccccc1)n1c(N2CCNCC2)nc2c1c(=O)[nH]c(=O)n2C (centres undefined),8.3µM*,-1,15,12%,3%
Cc1csc2c(=O)n(CCO)c(=O)[nH]c12,?,-1,29,0%,-49%
CC(OC(=O)c1ccc(Cl)c([N+](=O)[O-])c1)C(=O)N1CCN(Cc2ccccc2)CC1 (centres undefined),12µM*,·,·,?,·
COc1cc(C(=O)NC2CC(C)(C)CC(C)(C)C2)ccc1OC1CCN(C(C)=O)CC1,?,-4,-4,9.3µM*,13%
Cc1cc(N2CCN(C)CC2)nc2ccc(NC(=O)CCC(=O)NCc3ccco3)cc12,25%,-1,16,·,0%
CCOc1cc2[nH]c(=O)n(CCCCCC(=O)NCc3ccco3)c(=O)c2cc1OCC,·,1,0,·,4%
COc1ccc(-c2nc3ccccc3n2OC(C)C(=O)O)cc1 (centres undefined),95%,35*,76*,60%,4%
CCCC(=O)Nc1nnc(SCC)s1,20%,19*,38*,-8%,16%
CC1CCC(C(C)C)C(OCC(O)CN2CCOCC2)C1 (centres undefined),-6%,-3,-20,·,1%
CCOC(=O)C1CCCN(S(=O)(=O)c2ccc3c(c2)CC(C)N3C(=O)C2CC2)C1 (centres undefined),-18%,12,1,10µM*,-8%
Cc1cc(C)cc(NC(=S)/N=C(\N)Nc2nc(C)c3ccccc3n2)c1,?,-5,-7,13µM*,22%
COC(=O)c1cn(CCOc2ccccc2F)c2ccccc12,·,40*,71*,9%,-6%
Cc1csc2nc(O)c(C(=O)NC3CCCCCC3)c(=O)n12,12µM*,·,·,?,·
SMILES,Pf growth 48h,CHX counter,Shiga toxin inh,Pf growth 96h,NS1 inh
O=c1c(Cc2ccc(F)cc2)c(O)ccn1CCCN1CCOCC1,-25%[5.75 µM],-6,-3,20%,1%
CC(C)N(CCCNC(=O)C1CCN(C(=O)c2cc3sccc3n2C)CC1)Cc1ccccc1,?,-6,-5,12µM*,-16%
COc1ccc(N(C)S(=O)(=O)c2ccc3c(c2)CCN3C(=O)C2CC2)c(OC)c1,-6%,-4,-12,4.1µM*,-14%
Cc1ccc(NC(=O)c2cc3c(s2)CCC3)cc1S(=O)(=O)N1CCOCC1,?,1,-10,·,4%
COc1cc(OC)cc(C(=O)NC(C)c2cnn(-c3ccccc3C)c2C)c1 (centres undefined),?,16,22,-13%,-2%
Cc1ccc(C)c(NC(=O)CNS(=O)(=O)c2ccccc2)c1,?,-2,-7,?,-8%
CCOCCCNC(=O)C1CCCN(S(=O)(=O)c2cccc3nsnc23)C1 (centres undefined),-9%,-6,17,8.3µM*,?
